Source: PubChem BioAssay
D2 PAM-1 = positively modulates the human D2 dopamine receptor allosterically; P14416; 0.34% of 340,000 active; potentiation, % at 10 µM; HEK293 T-REx D2, calcium flux, EC20 dopamine potentiation;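 active = potentiation over 3 SD above the plate norm, cut at about 30% in these data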; note: 0% is about no effect
Target sequence (P14416 whole entry, looked up): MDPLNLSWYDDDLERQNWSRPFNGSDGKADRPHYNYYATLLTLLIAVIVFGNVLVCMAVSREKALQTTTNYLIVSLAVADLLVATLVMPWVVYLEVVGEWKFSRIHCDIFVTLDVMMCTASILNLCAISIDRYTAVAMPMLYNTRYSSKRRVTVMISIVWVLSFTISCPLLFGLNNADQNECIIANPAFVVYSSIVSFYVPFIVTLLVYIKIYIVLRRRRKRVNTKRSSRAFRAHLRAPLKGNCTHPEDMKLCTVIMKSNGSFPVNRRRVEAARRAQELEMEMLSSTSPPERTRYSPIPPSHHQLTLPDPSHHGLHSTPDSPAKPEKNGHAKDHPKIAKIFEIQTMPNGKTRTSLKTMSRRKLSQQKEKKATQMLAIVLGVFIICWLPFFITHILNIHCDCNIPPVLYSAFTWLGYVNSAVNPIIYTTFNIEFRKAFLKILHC
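Tetracycline-induced HEK293 T-REx cells force-coupled to calcium signalling expressed D2; compounds were pin-added after a 10 s baseline, read kinetically 180 s, then an EC20 dopamine challenge followed with a further 180 s calcium read.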
D2 ag-1 = human D2 receptor agonism in beta-arrestin assay | P14416 | DiscoveRx PathHunter D2 beta-arrestin, luminescence, 90 min; 100% = 57 uM dopamine signal | activation, % (test concentration not listed) | 0.084% of 360,000 active | AID 624465; in the data active = activation above about 40%; inconclusive = between about 15% and that limit
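DiscoveRx PathHunter D2 beta-arrestin cells (2,100/well) attached overnight, then compound-stimulated 90 min at 37 C in HBSS/10 mM HEPES/0.1% Tween-20 buffer; beta-galactosidase complementation read by luminescence after 1 h at ambient temperature. Dopamine 57 uM final (EC100) as control.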
D2 PAM-2 = positive allosteric modulators of human D2 dopamine receptor | P14416 | DiscoveRx D2 beta-arrestin cells, luminescence, 90 min; 100% = 57 uM dopamine signal | potentiation, % (concentration not given with the values) | 0.23% of 360,000 active | AID 624464; in the data active = potentiation above about 50%; inconclusive = mostly about 30% to 49%
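D2 cells co-treated with compound plus 50 nM dopamine (EC20) for 90 min at 37 deg C to detect potentiation. Beta-arrestin recruitment was read as enzyme-fragment luminescence after 1 h at ambient temperature. Full response was set by 57 uM dopamine.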
D2 ag-2 = activates the human D2 dopamine receptor. HEK293 T-REx D2 cells, calcium flux agonist mode. 0.53% of 340,000 active. activation, % at 2 µM;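 active = activation over 3 SD above normal in the single-dose calcium agonist read, cut at about 30% in these data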; note: 0% is about no effect
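Agonism is scored from calcium flux in a force-coupled, inducible HEK293 cell line expressing D2, read kinetically for 180 s after compound addition against dopamine controls.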
D2 antag = D2 dopamine receptor (human) antagonism; inhibition, % at 10 µM; 2% of 340,000 active; HEK293 TREx D2 cells, calcium flux, dopamine EC80; P14416; in the data active = inhibition above about 30%; inactive = below that, where a call was filed; note: 0% is about no effect
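Read-out: kinetic calcium fluorescence (1 cycle/s) in inducible HEK293 T-REx D2 cells after an EC80 dopamine addition that followed 180 s compound preincubation. Loss of the dopamine response indicates antagonism.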
* marks the source's active call; other numbers are inactive results; ? = inconclusive; · = no result given. Compounds with a hit are over-represented: about 2.4% of the library has one in this group of screens.

SMILES	D2 PAM-1	D2 ag-1	D2 PAM-2	D2 ag-2	D2 antag
CCN(CC)c1ccc(NC(=O)c2cccc(OC)c2)c(C)c1	9.7	-2.8	-8.1	0.0	2.8
COc1ccccc1NC(=O)Cn1c(=O)n(C)c(=O)c2sc3c(c21)COC(C)(C)C3	-5.2	3.8	-8.5	-0.3	31.9*
OCCC1CN(Cc2ccc(F)cc2)CCN1CCc1ccccc1 (stereo unspecified)	-1.8	-2.0	-1.6	-3.2	42.7*
COc1ccc(S(=O)(=O)N2CCC(NC(=O)OCc3c(Cl)cccc3Cl)CC2)cc1	4.5	-1.9	-6.9	1.3	34.6*
c1ccc2c(NC3CCCC3)nnc(NC3CCCC3)c2c1	-23.2	-2.7	-42.5	15.8	49.2*
CC(=O)Nc1ccc(NC(=O)CN2CCN(c3cccc(C(F)(F)F)c3)CC2)cc1	-14.9	1.2	-38.6	6.9	2.1
COc1ccc(S(=O)(=O)Nc2ccc(N3CCOCC3)cc2)cc1[N+](=O)[O-]	0.7	2.1	3.7	-0.6	2.4
O=C(/C=C/c1ccc2c(c1)OCO2)NCCSCc1ccc(Cl)cc1	-3.8	-3.0	12.9	0.5	4.7
Cc1cc2nc(C3CCCN(C(=S)Nc4ccccc4)C3)[nH]c2cc1C (stereo unspecified)	7.3	-0.1	-8.3	-1.0	31.0*
Cc1c(C)n(C(=O)CN2CCC(C(N)=O)CC2)c2ccccc12	-5.7	-1.7	-7.6	0.3	36.3*
COc1ccc(N(C(=O)c2ccc(C(C)(C)C)cc2)S(=O)(=O)c2ccc(Cl)cc2)cc1	-2.1	·	·	-0.3	·
COC(=O)c1ccccc1NC(=O)Nc1cccs1	-6.8	-2.1	-23.9	-0.3	37.9*
COc1ccc(CC(=O)Nc2sc3c(c2C(=O)Nc2c(C)cccc2C)CCCCC3)cc1	0.0	·	·	0.2	·
Cc1ccc(-n2cnc3cc(C(=O)NCc4ccc(F)cc4)ccc32)c(C)c1	-14.3	·	·	·	·
Cc1ccc(S(=O)(=O)C2(C(=O)Nc3ccc(Cl)c(C(F)(F)F)c3)CC2)cc1	-3.8	·	·	1.5	·
COc1ccc(CCn2c(C)nc3c(c(=O)c4ccccc4n3C)c2=O)cc1	25.3	1.5	-17.0	3.5	49.3*
COc1ccc(Cl)cc1NC(=S)N1CCN(c2ccccn2)CC1	-7.6	2.2	-3.6	20.7	34.9*
CCOc1ccc(NC(=O)CN2CCN(c3ccc(F)cc3)CC2)cc1S(=O)(=O)N1CCCC1	·	-3.0	-45.3	·	·
CCOc1ccc(CN(C)CC(=O)Nc2ccc3c(c2)CCC3)cc1OC	-1.9	-0.6	-8.5	2.1	30.1*
CCc1ccc(N/C(=N/c2nc(C)cc(C)n2)NC(C)=O)cc1	20.4	-3.5	-4.0	-2.7	6.3
CCOc1ccc(-c2c(C(=O)N/N=C/c3ccc(Cl)cc3)nnn2-c2nonc2N)cc1	84.1*	6.2	-0.4	-0.2	-10.1
O=c1cc(N2CCCC2)[nH]c(=O)n1-c1ccc(Cl)cc1	-5.3	-5.9	-5.2	0.2	0.9
CC(CN(C)C)CN1c2ccccc2Sc2ccccc21 (stereo unspecified)	-21.3	-0.2	-32.5	0.1	76.1*
CC(C)CCOP(=O)(c1ccc(N(C)C)cc1)C(O)c1ccc(Cl)cc1Cl (stereo unspecified)	-2.3	40.4*	-7.2	0.6	2.1
O=C(c1ccco1)N1CCN(C(c2ccccn2)c2nnnn2C2CCCC2)CC1 (stereo unspecified)	35.3*	-1.4	7.2	0.0	-13.0
SMILES	D2 PAM-1	D2 ag-1	D2 PAM-2	D2 ag-2	D2 antag
CCCN(Cc1nnc(-c2cccs2)o1)C(=O)CN1C(=O)NC2(CCCCC2)C1=O	2.2	-1.7	-1.0	0.9	31.4*
CCn1cc(C(=O)NCc2ccc3c(c2)OCO3)c(=O)c2ccc(C)nc21	6.0	·	·	0.3	-20.7
COc1cc(Cl)c(C)cc1NC(=O)CCCN1C(=O)C(c2ccccc2)Oc2cccnc21 (stereo unspecified)	-5.9	·	·	·	·
O=C1c2ccccc2C(=O)N1CCc1nc2ccccc2c(=O)n1Cc1ccco1	1.1	-3.4	4.0	0.6	40.4*
CCOC(=O)c1c(C)[nH]c(C(=O)COC(=O)C2CC2)c1C	-7.9	-0.4	-3.2	-0.3	-8.7
COc1ccccc1N1CCN(CC(=O)c2c(C)[nH]c3cc(C)ccc23)CC1	-29.8	-3.4	-13.8	-0.1	63.9*
Cn1c(=O)oc2cc(S(=O)(=O)NC(Cc3ccccc3)C(=O)Nc3ccc(F)c(Cl)c3)ccc21 (stereo unspecified)	-5.4	·	·	0.1	·
CCc1ccccc1NC(=O)c1cc(S(=O)(=O)N(CC)c2ccccc2)ccc1F	15.2	·	·	1.0	·
COCCn1c(SCC(=O)c2ccc(F)cc2)nc2cc(C(=O)NC3CCCC3)ccc2c1=O	2.1	·	·	0.1	·
Cc1oc(-c2cccs2)nc1CN1CCC(CO)(CCOc2ccccc2)CC1	-8.0	-3.8	-29.4	-0.7	54.1*
Cc1ccc(NC(=O)CN2C(=O)C(c3ccccc3)=NC2(C)C)cc1C	10.4	·	·	0.1	·
CC(C)CC(=O)N1CCN(Cc2cccc(F)c2)CC1	-0.3	3.6	-4.9	15.8	-9.5
CCC(CC)C(=O)Nc1ccccc1C(=O)OCc1cc(=O)n2nc(C3CCCCC3)sc2n1	2.6	·	·	-1.7	·
C[N+](C)(CCOc1ccccc1)Cc1ccccc1 (tested in a mixture with another compound)	-6.1	?	74.3*	-0.3	29.0
CCOc1ncccc1C(=O)Nc1nnc(C)s1	10.8	-5.6	-7.3	-0.9	-0.9
CCOC(=O)C1CCN(C(=O)c2nn(-c3ccc(C)cc3)c(=O)c3c2c2ccccc2n3C)CC1	2.3	·	·	0.4	·
Cc1ccc(-c2ocnc2C(=O)Nc2ccccc2C(=O)N2CCCC2)cc1	-10.9	0.3	-6.6	-0.6	57.1*
CCOC(=O)Cc1ccc(NC(=O)N2CCOc3ccc(C)cc32)cc1	10.2	·	·	0.6	·
CCOC(=O)c1c(CN2CCCCC2)n(C)c2cc(Br)c(O)c(CN(C)C)c12	-32.9	-5.3	-5.9	0.4	60.5*
Cc1ccccc1NC(=O)NCCCN1CCN(C)CC1	8.9	2.1	4.7	-0.2	3.3
CCOc1ccc(-c2nc3c(C#N)c[nH]n3c2NC2CCCC2)cc1	-4.0	·	·	·	·
Cn1c(=O)oc2cc(S(=O)(=O)N3CCC(C(=O)N4CC=C(c5ccccc5)CC4)CC3)ccc21	21.6	-4.0	4.6	0.4	40.6*
CCN1CCCC1CNC(=O)c1cc([N+](=O)[O-])c(N(C)C)cc1OC (stereo unspecified)	-38.1	-3.7	-3.7	0.2	74.6*
CCOc1ccc(OCC(=O)OCc2csc(CC(=O)Nc3ccccc3C)n2)cc1	42.2*	1.4	6.2	1.1	6.6
CCCOc1ccc(N)cc1N	13.3	14.7	65.8*	1.4	-12.7
COc1ccc(C(NC(=O)C2CCN(CCOc3ccc(Cl)cc3Cl)CC2)c2cccs2)cc1 (stereo unspecified)	·	69.9*	-17.7	·	·
